Publication PMC7862700, “An all-to-all approach to the identification of sequence-specific readers for epigenetic DNA modifications on cytosine”

Tests used:
Experiment in all cases: DAPPL (digital affinity profiling via proximity ligation, sequencing); 10 mM Tris-HCl pH 7.5, 50 mM NaCl, 1 mM DTT, 4% glycerol, room temperature, 30 min; GST-TFs on glutathione beads, 16-mer random dsDNA library, 0.1% formaldehyde crosslink after washing; high values mean tight binding
FLI1 = biological target: T1, FLI1 (Homo sapiens, UniProt Q01543 1-452); conditions: protein: recombinant; tags: N-terminal GST; dsDNA, one strand shown
T1 sequence: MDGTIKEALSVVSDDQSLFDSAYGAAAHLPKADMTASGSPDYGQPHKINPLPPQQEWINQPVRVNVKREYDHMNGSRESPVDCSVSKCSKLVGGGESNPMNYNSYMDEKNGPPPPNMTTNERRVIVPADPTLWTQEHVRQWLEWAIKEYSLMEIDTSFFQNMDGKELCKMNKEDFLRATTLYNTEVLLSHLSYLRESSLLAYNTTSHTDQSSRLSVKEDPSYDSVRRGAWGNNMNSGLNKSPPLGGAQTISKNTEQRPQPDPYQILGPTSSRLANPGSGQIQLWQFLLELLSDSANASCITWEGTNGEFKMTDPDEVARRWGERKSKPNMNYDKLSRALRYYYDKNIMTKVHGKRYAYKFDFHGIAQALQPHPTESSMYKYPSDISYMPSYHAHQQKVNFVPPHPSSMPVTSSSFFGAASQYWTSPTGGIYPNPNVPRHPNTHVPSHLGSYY
Procedure, shortened: (§1)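 Human transcription factors were made in yeast as GST fusions, captured on glutathione beads and barcoded with DNA. With a tag-only sample included, the pool was incubated with 200 nmole of a random double-stranded 16-mer DNA library in Tris/NaCl/DTT/glycerol buffer at room temperature for 30 min, then crosslinked with 0.1% formaldehyde after washing, ligated by proximity, amplified and sequenced. For binding signal, each hexamer's read frequency for a factor is divided by its frequency for the tag-only sample.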

ELK1 = biological target: T2, ELK1 (Homo sapiens, UniProt P19419 1-428); conditions: protein: recombinant; tags: N-terminal GST; dsDNA, one strand shown
T2 sequence: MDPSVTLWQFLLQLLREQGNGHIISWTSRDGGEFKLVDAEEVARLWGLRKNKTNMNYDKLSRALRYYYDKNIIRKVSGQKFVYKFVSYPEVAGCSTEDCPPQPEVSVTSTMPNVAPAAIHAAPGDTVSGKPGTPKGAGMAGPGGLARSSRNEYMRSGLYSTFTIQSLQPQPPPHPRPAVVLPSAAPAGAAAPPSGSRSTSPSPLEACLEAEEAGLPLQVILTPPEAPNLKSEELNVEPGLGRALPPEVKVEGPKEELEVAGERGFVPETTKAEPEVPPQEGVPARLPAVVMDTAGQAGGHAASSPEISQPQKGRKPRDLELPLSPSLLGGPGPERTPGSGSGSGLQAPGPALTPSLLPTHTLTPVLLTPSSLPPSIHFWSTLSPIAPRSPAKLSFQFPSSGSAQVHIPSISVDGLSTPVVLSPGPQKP
Procedure, shortened: as §1

ELF1 = ELF1 (Homo sapiens, UniProt P32519 1-619); conditions: protein: recombinant; tags: N-terminal GST; dsDNA, one strand shown
Procedure, shortened: as §1

ETV5 = ETV5 (Homo sapiens, UniProt P41161 1-510); conditions: protein: recombinant; tags: N-terminal GST; dsDNA, one strand shown
Procedure, shortened: as §1

HSF1 = HSF1 (Homo sapiens, UniProt Q00613 1-529); conditions: protein: recombinant; tags: N-terminal GST; chain copies: 3; dsDNA, one strand shown
Procedure, shortened: as §1

ELK4 = biological target: T3, ELK4 (Homo sapiens, UniProt P28324-2 1-405); conditions: protein: recombinant; tags: N-terminal GST; dsDNA, one strand shown
T3 sequence: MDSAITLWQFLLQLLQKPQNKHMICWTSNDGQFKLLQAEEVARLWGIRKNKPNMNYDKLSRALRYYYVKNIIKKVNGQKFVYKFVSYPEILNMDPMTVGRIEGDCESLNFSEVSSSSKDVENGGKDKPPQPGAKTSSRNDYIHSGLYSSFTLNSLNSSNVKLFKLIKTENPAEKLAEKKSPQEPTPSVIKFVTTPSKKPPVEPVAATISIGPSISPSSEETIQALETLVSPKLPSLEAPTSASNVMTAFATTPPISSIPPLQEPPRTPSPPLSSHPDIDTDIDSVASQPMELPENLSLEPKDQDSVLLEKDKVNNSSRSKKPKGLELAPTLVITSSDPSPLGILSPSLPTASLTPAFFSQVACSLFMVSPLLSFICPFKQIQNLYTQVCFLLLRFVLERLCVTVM
Procedure, shortened: as §1

ELF3 = biological target: T4, ELF3 (Homo sapiens, UniProt P78545 1-371); conditions: protein: recombinant; tags: N-terminal GST; dsDNA, one strand shown
T4 sequence: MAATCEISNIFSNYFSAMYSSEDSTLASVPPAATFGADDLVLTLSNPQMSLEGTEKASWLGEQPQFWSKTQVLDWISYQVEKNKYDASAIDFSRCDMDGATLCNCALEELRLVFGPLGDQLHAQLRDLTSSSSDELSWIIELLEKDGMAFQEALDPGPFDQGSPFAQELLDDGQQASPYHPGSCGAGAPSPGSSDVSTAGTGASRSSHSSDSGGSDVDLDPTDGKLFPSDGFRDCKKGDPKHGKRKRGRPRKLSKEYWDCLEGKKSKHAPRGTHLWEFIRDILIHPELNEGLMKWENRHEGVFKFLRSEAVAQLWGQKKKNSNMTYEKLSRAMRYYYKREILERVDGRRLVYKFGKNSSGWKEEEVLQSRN
Procedure, shortened: as §1

CRX = CRX (Homo sapiens, UniProt O43186 1-299); conditions: protein: recombinant; tags: N-terminal GST; dsDNA, one strand shown
Procedure, shortened: as §1

GABPA = biological target: T5, GABPA (Homo sapiens, UniProt Q06546 1-454); conditions: protein: recombinant; tags: N-terminal GST; dsDNA, one strand shown
T5 sequence: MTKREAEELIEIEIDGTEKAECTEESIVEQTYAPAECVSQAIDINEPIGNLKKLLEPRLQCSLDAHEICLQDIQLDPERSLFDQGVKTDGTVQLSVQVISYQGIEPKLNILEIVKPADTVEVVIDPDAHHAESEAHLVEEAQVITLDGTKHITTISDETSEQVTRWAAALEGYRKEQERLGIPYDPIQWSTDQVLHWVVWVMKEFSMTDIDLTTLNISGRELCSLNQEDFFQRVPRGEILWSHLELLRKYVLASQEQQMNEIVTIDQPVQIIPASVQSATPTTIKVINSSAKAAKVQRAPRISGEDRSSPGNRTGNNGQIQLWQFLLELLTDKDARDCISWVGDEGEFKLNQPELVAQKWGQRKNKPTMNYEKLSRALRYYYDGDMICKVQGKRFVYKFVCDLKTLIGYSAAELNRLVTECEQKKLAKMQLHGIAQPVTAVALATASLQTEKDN
Procedure, shortened: as §1

ERG = biological target: T6, ERG (Homo sapiens, UniProt P11308 1-479); conditions: protein: recombinant; tags: N-terminal GST; dsDNA, one strand shown
T6 sequence: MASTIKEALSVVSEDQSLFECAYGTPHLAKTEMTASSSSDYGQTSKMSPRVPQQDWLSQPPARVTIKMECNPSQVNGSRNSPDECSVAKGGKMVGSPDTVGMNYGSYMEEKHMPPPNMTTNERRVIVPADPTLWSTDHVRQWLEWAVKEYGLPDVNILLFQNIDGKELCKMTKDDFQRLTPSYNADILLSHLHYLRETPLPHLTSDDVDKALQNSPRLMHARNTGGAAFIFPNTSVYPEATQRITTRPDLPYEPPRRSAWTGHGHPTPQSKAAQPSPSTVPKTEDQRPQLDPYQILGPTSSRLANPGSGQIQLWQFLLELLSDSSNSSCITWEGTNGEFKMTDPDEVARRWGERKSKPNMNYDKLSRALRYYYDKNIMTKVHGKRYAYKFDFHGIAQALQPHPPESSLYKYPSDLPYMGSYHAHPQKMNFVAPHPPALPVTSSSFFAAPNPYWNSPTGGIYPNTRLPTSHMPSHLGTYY
Procedure, shortened: as §1

EHF = biological target: T7, EHF (Homo sapiens, UniProt Q9NZC4 1-300); conditions: protein: recombinant; tags: N-terminal GST; dsDNA, one strand shown
T7 sequence: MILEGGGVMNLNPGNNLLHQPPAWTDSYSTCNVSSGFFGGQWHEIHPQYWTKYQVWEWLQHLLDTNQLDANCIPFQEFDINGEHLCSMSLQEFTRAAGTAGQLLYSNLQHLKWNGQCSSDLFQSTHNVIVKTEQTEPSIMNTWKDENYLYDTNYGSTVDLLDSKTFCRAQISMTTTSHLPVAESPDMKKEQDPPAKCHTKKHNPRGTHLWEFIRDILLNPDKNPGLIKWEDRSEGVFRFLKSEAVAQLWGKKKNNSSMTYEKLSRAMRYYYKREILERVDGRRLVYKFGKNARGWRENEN
Procedure, shortened: as §1

SPI1 = SPI1 (Homo sapiens, UniProt P17947 1-270); conditions: protein: recombinant; tags: N-terminal GST; dsDNA, one strand shown
Procedure, shortened: as §1

SPIB = SPIB (Homo sapiens, UniProt Q01892 1-262); conditions: protein: recombinant; tags: N-terminal GST; dsDNA, one strand shown
Procedure, shortened: as §1

ELK3 = biological target: T8, ELK3 (Homo sapiens, UniProt P41970 1-407); conditions: protein: recombinant; tags: N-terminal GST; dsDNA, one strand shown
T8 sequence: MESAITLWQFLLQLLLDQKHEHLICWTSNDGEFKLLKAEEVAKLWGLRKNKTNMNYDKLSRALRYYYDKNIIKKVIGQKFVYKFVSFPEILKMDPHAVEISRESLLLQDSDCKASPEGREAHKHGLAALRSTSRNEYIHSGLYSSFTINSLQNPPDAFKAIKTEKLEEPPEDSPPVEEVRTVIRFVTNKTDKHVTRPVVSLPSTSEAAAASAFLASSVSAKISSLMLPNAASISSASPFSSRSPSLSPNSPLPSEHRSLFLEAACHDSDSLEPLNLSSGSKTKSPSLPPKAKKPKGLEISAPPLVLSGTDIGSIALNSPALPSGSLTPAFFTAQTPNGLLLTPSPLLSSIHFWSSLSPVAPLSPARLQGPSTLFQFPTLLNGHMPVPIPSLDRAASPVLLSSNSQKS
Procedure, shortened: as §1

FEV = biological target: T9, FEV (Homo sapiens, UniProt Q99581 1-238); conditions: protein: recombinant; tags: N-terminal GST; dsDNA, one strand shown
T9 sequence: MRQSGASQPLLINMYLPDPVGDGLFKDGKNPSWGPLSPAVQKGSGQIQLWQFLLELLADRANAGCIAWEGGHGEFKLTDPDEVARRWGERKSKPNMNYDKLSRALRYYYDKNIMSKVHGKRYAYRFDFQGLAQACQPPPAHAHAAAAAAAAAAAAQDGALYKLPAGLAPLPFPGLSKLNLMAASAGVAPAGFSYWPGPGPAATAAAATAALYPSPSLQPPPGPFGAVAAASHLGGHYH
Procedure, shortened: as §1

SPIC = biological target: T10, SPIC (Homo sapiens, UniProt Q8N5J4 1-248); conditions: protein: recombinant; tags: N-terminal GST; dsDNA, one strand shown
T10 sequence: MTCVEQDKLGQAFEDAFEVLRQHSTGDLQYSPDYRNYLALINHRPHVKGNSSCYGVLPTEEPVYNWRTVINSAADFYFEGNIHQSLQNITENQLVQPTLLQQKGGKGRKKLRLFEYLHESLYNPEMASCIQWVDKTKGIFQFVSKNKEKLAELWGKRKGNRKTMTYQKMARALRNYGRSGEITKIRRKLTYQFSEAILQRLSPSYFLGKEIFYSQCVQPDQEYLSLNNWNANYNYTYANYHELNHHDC
Procedure, shortened: as §1

ELF4 = ELF4 (Homo sapiens, UniProt Q99607 1-663); conditions: protein: recombinant; tags: N-terminal GST; dsDNA, one strand shown
Procedure, shortened: as §1

ETV2 = biological target: T11, ETV2 (Homo sapiens, UniProt O00321 1-342); conditions: protein: recombinant; tags: N-terminal GST; dsDNA, one strand shown
T11 sequence: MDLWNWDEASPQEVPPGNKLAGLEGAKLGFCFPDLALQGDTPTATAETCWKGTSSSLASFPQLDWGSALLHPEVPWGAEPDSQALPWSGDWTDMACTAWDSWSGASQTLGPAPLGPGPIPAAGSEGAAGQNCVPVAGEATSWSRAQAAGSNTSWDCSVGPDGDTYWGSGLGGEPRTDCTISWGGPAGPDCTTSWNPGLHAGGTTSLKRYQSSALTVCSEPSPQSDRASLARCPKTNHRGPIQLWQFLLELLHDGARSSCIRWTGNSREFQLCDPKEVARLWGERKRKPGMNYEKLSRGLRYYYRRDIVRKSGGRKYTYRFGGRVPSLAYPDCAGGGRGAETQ
Procedure, shortened: as §1

ETV1 = ETV1 (Homo sapiens, UniProt P50549 1-477); conditions: protein: recombinant; tags: N-terminal GST; dsDNA, one strand shown
Procedure, shortened: as §1

CRX, sequence (O43186 whole entry): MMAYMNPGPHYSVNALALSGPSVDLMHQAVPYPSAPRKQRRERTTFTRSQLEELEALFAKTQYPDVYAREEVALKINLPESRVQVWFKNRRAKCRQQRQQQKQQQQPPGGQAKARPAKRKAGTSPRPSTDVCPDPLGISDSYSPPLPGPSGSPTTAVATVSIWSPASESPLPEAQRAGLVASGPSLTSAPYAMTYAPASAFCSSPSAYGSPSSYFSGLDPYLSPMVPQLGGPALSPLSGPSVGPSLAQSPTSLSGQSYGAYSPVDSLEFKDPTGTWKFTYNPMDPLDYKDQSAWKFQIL
ETV5, sequence (P41161 whole entry): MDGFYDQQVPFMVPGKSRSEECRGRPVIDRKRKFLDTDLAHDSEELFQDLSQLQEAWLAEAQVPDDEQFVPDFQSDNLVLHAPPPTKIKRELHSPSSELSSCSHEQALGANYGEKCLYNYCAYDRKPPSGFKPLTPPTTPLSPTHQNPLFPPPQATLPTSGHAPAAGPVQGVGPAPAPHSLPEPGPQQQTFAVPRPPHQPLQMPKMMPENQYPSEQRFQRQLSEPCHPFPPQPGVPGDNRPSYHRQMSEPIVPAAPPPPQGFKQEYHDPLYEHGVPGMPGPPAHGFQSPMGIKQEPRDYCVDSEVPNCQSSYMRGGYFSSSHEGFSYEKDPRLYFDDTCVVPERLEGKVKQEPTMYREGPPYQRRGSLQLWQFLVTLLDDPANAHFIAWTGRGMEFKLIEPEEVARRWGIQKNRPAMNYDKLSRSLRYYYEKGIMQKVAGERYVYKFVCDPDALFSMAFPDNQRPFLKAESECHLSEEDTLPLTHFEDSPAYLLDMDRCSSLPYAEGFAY
ELF1, sequence (P32519 whole entry): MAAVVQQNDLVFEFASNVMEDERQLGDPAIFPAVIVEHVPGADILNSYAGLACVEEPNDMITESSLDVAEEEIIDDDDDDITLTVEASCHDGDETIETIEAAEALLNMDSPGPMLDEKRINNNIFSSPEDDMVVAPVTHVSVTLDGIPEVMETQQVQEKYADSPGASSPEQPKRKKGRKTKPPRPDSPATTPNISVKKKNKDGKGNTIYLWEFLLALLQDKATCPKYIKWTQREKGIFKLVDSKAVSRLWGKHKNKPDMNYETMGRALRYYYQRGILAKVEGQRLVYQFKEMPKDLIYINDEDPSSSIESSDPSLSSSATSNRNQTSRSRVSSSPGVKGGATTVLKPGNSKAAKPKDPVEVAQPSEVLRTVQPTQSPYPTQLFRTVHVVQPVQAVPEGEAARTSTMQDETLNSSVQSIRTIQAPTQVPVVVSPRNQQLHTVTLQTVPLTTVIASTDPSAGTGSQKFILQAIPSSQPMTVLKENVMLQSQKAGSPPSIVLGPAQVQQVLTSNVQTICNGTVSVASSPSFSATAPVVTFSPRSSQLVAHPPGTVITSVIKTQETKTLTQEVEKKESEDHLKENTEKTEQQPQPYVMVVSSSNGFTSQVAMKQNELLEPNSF
SPIB, sequence (Q01892 whole entry): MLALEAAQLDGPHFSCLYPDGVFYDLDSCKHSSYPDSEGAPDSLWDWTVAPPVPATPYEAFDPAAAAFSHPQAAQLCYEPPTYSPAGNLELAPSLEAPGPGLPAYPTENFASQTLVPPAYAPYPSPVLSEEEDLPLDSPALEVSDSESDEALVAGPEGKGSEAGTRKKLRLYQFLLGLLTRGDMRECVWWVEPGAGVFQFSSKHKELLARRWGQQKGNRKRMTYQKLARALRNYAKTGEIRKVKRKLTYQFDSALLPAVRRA
HSF1, sequence (Q00613 whole entry): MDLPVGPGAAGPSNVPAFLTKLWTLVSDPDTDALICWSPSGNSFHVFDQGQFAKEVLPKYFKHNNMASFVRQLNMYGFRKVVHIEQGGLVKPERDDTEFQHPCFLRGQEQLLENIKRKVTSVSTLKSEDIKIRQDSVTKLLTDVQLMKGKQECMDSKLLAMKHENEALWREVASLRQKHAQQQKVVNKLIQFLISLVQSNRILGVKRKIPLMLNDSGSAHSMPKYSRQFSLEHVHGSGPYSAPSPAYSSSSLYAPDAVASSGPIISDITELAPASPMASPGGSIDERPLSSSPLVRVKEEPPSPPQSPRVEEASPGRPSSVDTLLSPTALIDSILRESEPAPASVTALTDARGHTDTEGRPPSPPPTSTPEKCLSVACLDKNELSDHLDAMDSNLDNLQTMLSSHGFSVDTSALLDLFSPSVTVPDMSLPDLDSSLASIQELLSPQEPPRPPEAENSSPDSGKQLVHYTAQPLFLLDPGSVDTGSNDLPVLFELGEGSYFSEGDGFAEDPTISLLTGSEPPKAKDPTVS
ETV1, sequence (P50549 whole entry): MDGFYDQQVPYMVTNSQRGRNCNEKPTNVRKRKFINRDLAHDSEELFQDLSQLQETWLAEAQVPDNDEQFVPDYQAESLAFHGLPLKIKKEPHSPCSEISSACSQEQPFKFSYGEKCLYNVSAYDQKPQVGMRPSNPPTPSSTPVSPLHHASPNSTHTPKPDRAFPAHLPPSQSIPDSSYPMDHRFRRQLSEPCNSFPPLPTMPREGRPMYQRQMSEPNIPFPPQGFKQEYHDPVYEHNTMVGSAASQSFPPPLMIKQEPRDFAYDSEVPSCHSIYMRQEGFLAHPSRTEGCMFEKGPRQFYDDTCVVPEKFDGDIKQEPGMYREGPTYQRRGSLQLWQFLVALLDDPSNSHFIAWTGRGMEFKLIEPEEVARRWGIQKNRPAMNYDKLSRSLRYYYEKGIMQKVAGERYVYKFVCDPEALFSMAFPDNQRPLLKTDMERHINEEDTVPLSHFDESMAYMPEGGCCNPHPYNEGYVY
ELF4, sequence (Q99607 whole entry): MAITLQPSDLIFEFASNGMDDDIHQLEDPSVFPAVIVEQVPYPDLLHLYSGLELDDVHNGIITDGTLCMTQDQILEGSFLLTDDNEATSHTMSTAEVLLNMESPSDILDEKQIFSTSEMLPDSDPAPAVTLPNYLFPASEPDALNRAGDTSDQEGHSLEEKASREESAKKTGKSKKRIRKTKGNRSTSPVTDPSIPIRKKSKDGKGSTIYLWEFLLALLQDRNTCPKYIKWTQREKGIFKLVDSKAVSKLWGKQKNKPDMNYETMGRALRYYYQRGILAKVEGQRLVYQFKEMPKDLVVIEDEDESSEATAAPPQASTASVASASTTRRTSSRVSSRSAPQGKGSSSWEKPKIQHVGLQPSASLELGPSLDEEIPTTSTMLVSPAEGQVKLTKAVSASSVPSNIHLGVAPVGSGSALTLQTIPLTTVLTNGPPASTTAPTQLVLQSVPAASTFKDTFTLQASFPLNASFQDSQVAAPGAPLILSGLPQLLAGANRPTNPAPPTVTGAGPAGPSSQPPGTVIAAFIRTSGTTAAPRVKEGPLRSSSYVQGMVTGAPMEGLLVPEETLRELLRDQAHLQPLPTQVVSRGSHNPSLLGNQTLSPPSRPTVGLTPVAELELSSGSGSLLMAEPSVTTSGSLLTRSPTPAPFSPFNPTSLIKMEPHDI

Sequence | binding signal (FLI1) | binding signal (ELK1) | binding signal (ELF1) | binding signal (ETV5) | binding signal (HSF1) | binding signal (ELK4) | binding signal (ELF3) | binding signal (CRX) | binding signal (GABPA) | binding signal (ERG) | binding signal (EHF) | binding signal (SPI1) | binding signal (SPIB) | binding signal (ELK3) | binding signal (FEV) | binding signal (SPIC) | binding signal (ELF4) | binding signal (ETV2) | binding signal (ETV1)
CCTAGA | 1.04 fold enrichment (6-mer frequency, TF over GST control) | 1.01 fold enrichment (6-mer frequency, TF over GST control) | 1.02 fold enrichment (6-mer frequency, TF over GST control) | 1.01 fold enrichment (6-mer frequency, TF over GST control) | 1.88 fold enrichment (6-mer frequency, TF over GST control) | 1.07 fold enrichment (6-mer frequency, TF over GST control) | 1.12 fold enrichment (6-mer frequency, TF over GST control) | 1.22 fold enrichment (6-mer frequency, TF over GST control) | – | – | – | – | – | – | – | – | – | – | –
CCGCCA | 1.38 fold enrichment (6-mer frequency, TF over GST control) | 1.31 fold enrichment (6-mer frequency, TF over GST control) | 1.32 fold enrichment (6-mer frequency, TF over GST control) | 1.21 fold enrichment (6-mer frequency, TF over GST control) | – | 1.44 fold enrichment (6-mer frequency, TF over GST control) | 1.48 fold enrichment (6-mer frequency, TF over GST control) | 1.02 fold enrichment (6-mer frequency, TF over GST control) | 1.29 fold enrichment (6-mer frequency, TF over GST control) | 1.3 fold enrichment (6-mer frequency, TF over GST control) | 1.37 fold enrichment (6-mer frequency, TF over GST control) | 1.3 fold enrichment (6-mer frequency, TF over GST control) | 1.09 fold enrichment (6-mer frequency, TF over GST control) | 1.34 fold enrichment (6-mer frequency, TF over GST control) | 1.37 fold enrichment (6-mer frequency, TF over GST control) | 1.37 fold enrichment (6-mer frequency, TF over GST control) | 1.45 fold enrichment (6-mer frequency, TF over GST control) | 1.19 fold enrichment (6-mer frequency, TF over GST control) | 1.32 fold enrichment (6-mer frequency, TF over GST control)
